Assay results taken from PubChem BioAssay.
Activity calls are given as the source filed them.

experiment: PSAC antagonists in infected red cells, primary screen, cell-based, P. falciparum Indochina, OD700, 2 h (AID 1155);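 further: lysis reports solute entry through the parasite surface anion channel PSAC; channel blockers reduce lysis of infected cells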; details: P. falciparum Indochina infected erythrocytes, osmotic lysis OD700; higher = more signal, called active from +8 up or from −8 down

z-score, inactive:
CCOC(=O)[C@H](CC(C)C)NC(=O)CCC1CC(OC(=O)NCc2cccc3ccccc23)CC2(CCCC(COC(=O)NCCC(C)C)O2)O1 (some centres not stated) 6.81
CCOC(=O)[C@H](CC(C)C)NC(=O)CCC1CC(OC(=O)NCc2cccc3ccccc23)CC2(CCCC(COC(=O)NCC3CCCCC3)O2)O1 (some centres not stated) -1.04
CCC=CCCC(OC(=O)c1ccc(Br)cc1)C1=CCCCC1=O (configuration not stated) 0.626
Cc1cc2c(nc1C)CCCCN2CC(C)ON=C[C@@H](C)[C@H](OCc1ccccc1)C(C)C (some centres not stated) 0.147
CCOC(=O)[C@H](Cc1ccccc1)NC(=O)CCC1CC(OC(=O)NCc2cccc3ccccc23)CC2(CCCC(COC(=O)NCCC(C)C)O2)O1 (some centres not stated) 1.95
Cc1ccc(S(=O)(=O)n2c3ccccc3c3nnc(C(=O)c4ccccc4)nc32)cc1 0.266
COC(=O)NCC=Cc1nc(CCCO)co1 0.496
Cc1ccc(S(=O)(=O)N[C@H]2COC(=O)CC=C[C@H](C)[C@@H](NS(=O)(=O)c3ccc(C)cc3)COC(=O)CC=C[C@@H]2C)cc1 0.283
O=C1[C@H]2[C@H]3[C@H](O)[C@H](O)CC(=NOCc4ccccc4)[C@@H]3CC[C@H]2C(=O)N1C[C@@H]1CCCO1 0.141
CCCCC#C[C@@H]1C=C[C@H](OC(C)=O)[C@@H](COC(C)=O)O1 0.364
Cc1cc2c(nc1C)CCCN2CC(O)CN1CCCc2nc(C)c(C)cc21 0.185
C#CCCCON=C1C[C@@H](O)[C@@H](O)[C@@H]2[C@@H]3C(=O)N(CC)C(=O)[C@@H]3CC[C@@H]12 0.363
